# Experimental data published in PubChem BioAssay (NCI).
# Compounds without any hit were thinned out: in the full panel of roughly 83,000, 20% have a hit.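 Method: cells in 96-well plates; compound added at one concentration; 48 h incubation; percent growth measured; values under 10 scored active.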 Active and inactive are the calls of the source.
# Tested on: HL-60(TB) leukemia
# Test: NCI-60 one-dose screen, 48 h (100 = growth as untreated, 0 = no growth, -100 = all killed)
# Conditions: 10 µM unless noted
row,Compound,growth
1,COc1cc(CCC[P+](c2ccccc2)(c2ccccc2)c2ccccc2)c(OC)c(OC)c1OC,65.7% (inactive)
2,O=[N+]([O-])c1ccc(CO)cc1,96.7% (inactive)
3,CCSc1ncnc2c1ncn2C1OC(CO)C(O)C1O (stereo unspecified),20.2% (inactive)
4,COc1cc(C(F)(F)F)ccc1-c1cc(-c2ccc(F)cc2)n[nH]1,115% (inactive)
5,C=C1C(=O)O[C@H]2[C@H]1CC/C(COC(=O)C(=O)c1c[nH]c3ccc(OC)cc13)=C\CC[C@@]1(C)O[C@@H]21,-53.2% (active)
6,COc1ccc(Br)c(C=O)c1,-16.3% (active)
7,NC[C@@](O)(c1ccc(Cl)cc1)c1ccc(-c2cn[nH]c2)cc1,-42.8% (active)
8,Nc1c(C(=O)Nc2ccccn2)sc2nc3c(cc12)C(=O)CCC3,5.15% (active)
9,O=C(O)CNC(=O)CN1C(=O)c2ccccc2C1=O,90.7% (inactive)
10,CC1CCC(C(C)C)C(NNC(N)=O)C1 (stereo unspecified),108% (inactive)
11,COc1ccc(C(=O)c2cc(OC)c(OC)c(OC)c2)cc1OC(=O)CCl,-34.4% (active)
12,CNCc1cccc2c1OCCOCCOCCC(C)S(=O)(=O)c1ccc(cc1)-c1cnc(N)c(n1)C(=O)N2 (stereo unspecified),-34.8% (active)
13,O=C1OCC2=C1C(c1cccc(Br)c1)c1cc3c(cc1N2CCO)OCCO3 (stereo unspecified),-23.7% (active)
14,C[C@@H]1C[C@H](N)C[C@H](c2ccncc2NC(=O)c2ccc(F)c(-c3c(F)cccc3F)n2)C1,-0.14% (active)
15,CC[C@@H](C(=O)[C@H](C)[C@H](O)[C@@H](C)[C@H]1O[C@H]([C@@H](CC)C(=O)N(CC)CC)CC[C@H]1C)C1O[C@]2(C=C[C@@H](O)[C@]3(CC[C@@](C)([C@H]4CC[C@](O)(CC)[C@H](C)O4)O3)O2)[C@H](C)C[C@@H]1C (stereo partly specified),-28.8% (active)
16,CC(C)=CCC[C@](C)(O)C1CC[C@]2(C)[C@@H]1CC[C@@H]1[C@@]3(C)CC/C(=N\OCCC#N)C(C)(C)[C@@H]3CC[C@]12C (stereo partly specified),69.3% (inactive)
17,O=Cc1cc2ccccc2nc1Oc1ccc(C(F)(F)F)cc1,92% (inactive)
18,CN(C)C(=O)c1ccc(SC(=S)NCc2ccccc2)cc1,-32% [100 µM] (active)
19,Cc1cc(O)cc(-c2nn(C)cc2-c2cc(N3CCOCC3)nc(-c3cccnc3)n2)c1,14.8% (inactive)
20,COc1cccc(C(=O)NCCCNc2cc(-c3cn(-c4ccccc4)nc3-c3cccc(OC)c3)ccn2)c1,22.7% (inactive)
21,Cc1c(-c2csc(-n3nc(C(F)(F)F)cc3C(F)(F)F)n2)no[n+]1[O-],97% (inactive)
22,CNc1ccccc1C(=O)N/N=C/C=C/c1ccccc1,-32.6% (active)
23,O=C1/C(=C2\SC(=S)N(C3CC3)C2=O)SC(=S)N1C1CC1,104% (inactive)
24,CC(CCCC(=O)O)c1ccoc1 (stereo unspecified),97.6% (inactive)
25,COc1cc(C2C(C#N)=C(c3c[nH]c4ccccc34)Nc3nc(N)[nH]c(=O)c32)cc(OC)c1OC (stereo unspecified),42.1% (inactive)
26,O=C(CNC(=O)c1cccc2ccccc12)Nc1ccccc1Oc1ccccc1,7.14% (active)
